Experimental findings from PubChem BioAssay (EPA / NIEHS) are described below.

Read-out in assay [1]: Transforming growth factor beta 1 (TGFb1), TGFB1 (gene 7040)
Description: BSK_KF3CT_TGFb1: BioMAP Diversity Plus: KF3CT Assay for Transforming growth factor beta 1 (TGFb1) Biomarker Activity (AID 2283072). To be noted: primary human keratinocytes with fibroblasts; actives raise or lower the signal. Put shortly:
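Human keratinocyte/foreskin fibroblast co-culture; TGF-b1 measured by ELISA 24 h after dosing, fitted bidirectionally versus DMSO. Cytotoxicity checked in parallel cultures by total protein (SRB staining, 560 nm).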

Read-out in assay [2]: C-C motif chemokine 2 (Homo sapiens) (UniProt P13500)
The experiment in a line: BSK_KF3CT_MCP1: BioMAP Diversity Plus: KF3CT Assay for Monocyte Chemoattractant Protein 1 (MCP1/CCL2) Biomarker Activity (AID 2283073). To be noted: primary human keratinocytes with fibroblasts; actives raise or lower the signal. Put shortly: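 KF3CT skin co-culture (keratinocytes/foreskin fibroblasts), 24 h post-dose; MCP-1 by ELISA; gain/loss of signal fit bidirectionally vs DMSO baseline.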

Read-out in assay [3]: Matrix Metallopeptidase 9 (MMP9), MMP9 (gene 4318)
The experiment in a line: BSK_KF3CT_MMP9: BioMAP Diversity Plus: KF3CT Assay for Matrix Metallopeptidase 9 (MMP9) Biomarker Activity (AID 2283074).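 As to AC50: MMP9 protein level quantified by ELISA in the co-culture.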 To be noted: primary human keratinocytes with fibroblasts; actives raise or lower the signal. Summed up: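 Human keratinocyte and foreskin fibroblast co-culture exposed to chemicals for 24 h; MMP9 biomarker measured by ELISA, bidirectional fitting relative to DMSO; cytotoxicity tracked by SRB total protein staining in parallel cultures.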

Read-out in assay [4]: CD40, CD40 (gene 958)
Description: BSK_LPS_CD40: BioMAP Diversity Plus: LPS Assay for CD40 Biomarker Activity (AID 2283076). To be noted: primary human HUVEC with PBMC; actives raise or lower the signal. Put shortly: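 ELISA readout of CD40 in HUVEC/PBMC co-culture (BSK_LPS system), 24 h post-dosing; bidirectional curve fit, DMSO baseline; parallel SRB total-protein staining for cytotoxicity.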

Read-out in assay [5]: E-selectin (Homo sapiens) (UniProt P16581)
Description: BSK_LPS_Eselectin: BioMAP Diversity Plus: LPS Assay for Eselectin Biomarker Activity (AID 2283077). To be noted: primary human HUVEC with PBMC; actives raise or lower the signal. Summed up: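 ELISA readout of E-selectin, 24 h post-dose, HUVEC + PBMC co-culture (LPS system). Gain or loss of signal vs DMSO baseline, bidirectional fit.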

Read-out in assay [6]: Interleukin-8 (IL8), CXCL8 (gene 3576)
Description: BSK_LPS_IL8: BioMAP Diversity Plus: LPS Assay for Interleukin-8 (IL8) Biomarker Activity (AID 2283078). To be noted: primary human HUVEC with PBMC; actives raise or lower the signal. Summed up: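 HUVEC + PBMC co-culture, LPS-activated; test chemicals dosed, IL-8 read by ELISA at 24 h. Bidirectional curve fit vs DMSO baseline (gain or loss of signal).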

Assay [7] can be described thus: BSK_LPS_SRB: Viability Assessment in the BioMAP Diversity Plus: LPS Assay (AID 2283079).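 Also: total protein by sulforhodamine B absorbance as a cytotoxicity measure; measured one day after compound addition; fitted in both directions against DMSO so loss or gain of signal counts.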 To be noted: primary human HUVEC with PBMC. Put shortly:
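HUVEC + PBMC co-culture, LPS-stimulated; compound 24 h. 10% TCA fix, 0.1% SRB stain, A560. Bidirectional fit vs DMSO.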

Read-out in assay [8]: Interleukin-1 alpha (IL1a), IL1A (gene 3552)
The experiment in a line: BSK_LPS_IL1a: BioMAP Diversity Plus: LPS Assay for Interleukin-1 alpha (IL1a) Biomarker Activity (AID 2283080). To be noted: primary human HUVEC with PBMC; actives raise or lower the signal. Put shortly:
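HUVEC/PBMC co-culture, LPS system; 24 h after dosing; IL-1a by ELISA; gain or loss of signal fitted bidirectionally vs DMSO baseline.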

Read-out in assay [9]: Monocyte Chemoattractant Protein-1 (MCP1), CCL2 (gene 6347)
The experiment in a line: BSK_LPS_MCP1: BioMAP Diversity Plus: LPS Assay for Monocyte Chemoattractant Protein-1 (MCP1) Biomarker Activity (AID 2283081). To be noted: primary human HUVEC with PBMC; actives raise or lower the signal. Summed up:
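ELISA read-out of MCP-1 after 24 h chemical dosing of a human umbilical vein endothelial cell/peripheral blood mononuclear cell co-culture stimulated with LPS. Gain or loss of signal fitted relative to DMSO controls.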

A short description of assay [10]: BSK_LPS_PGE2: BioMAP Diversity Plus: LPS Assay for Prostaglandin E2 (PGE2) Biomarker Activity (AID 2283082). To be noted: primary human HUVEC with PBMC; actives raise or lower the signal. Summed up: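 HUVEC plus human PBMC co-culture stimulated with LPS; secreted PGE2 quantified by ELISA 24 h after chemical dosing. Activity fitted bidirectionally against DMSO baseline; parallel SRB staining (0.1% SRB after 10% TCA fixation, 560 nm) flags overt cytotoxicity.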

Read-out in assay [11]: Macrophage colony-stimulating factor (MCSF), CSF1 (gene 1435)
The experiment in a line: BSK_LPS_MCSF: BioMAP Diversity Plus: LPS Assay for Macrophage colony-stimulating factor (MCSF) Biomarker Activity (AID 2283083). To be noted: primary human HUVEC with PBMC; actives raise or lower the signal. Put shortly:
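HUVEC + PBMC co-culture (human primary), 24 h post-dose; M-CSF by ELISA; gain/loss of signal fitted bidirectionally vs DMSO baseline.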

Read-out in assay [12]: Tissue Factor, F3 (gene 2152)
Description: BSK_LPS_TissueFactor: BioMAP Diversity Plus: LPS Assay for Tissue Factor Biomarker Activity (AID 2283084). To be noted: primary human HUVEC with PBMC; actives raise or lower the signal. Summed up:
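HUVEC/PBMC co-culture, LPS-activated; CD142 ELISA read 24 h post-dose; bidirectional curve fit vs DMSO negative control.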

Read-out in assay [13]: Vascular cell adhesion molecule 1 (VCAM1), VCAM1 (gene 7412)
Description: BSK_LPS_VCAM1: BioMAP Diversity Plus: LPS Assay for Vascular cell adhesion molecule 1 (VCAM1) Biomarker Activity (AID 2283086). To be noted: primary human HUVEC with PBMC; actives raise or lower the signal. Put shortly: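 Human umbilical vein endothelial cells co-cultured with PBMC and stimulated with LPS; VCAM-1 measured by ELISA 24 h after dosing. Bidirectional curve fitting against DMSO baseline; cytotoxicity tracked in parallel by SRB total-protein staining.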

Read-out in assay [14]: CD38, CD38 (gene 952)
The experiment in a line: BSK_SAg_CD38: BioMAP Diversity Plus: SAg Assay for CD38 Biomarker Activity (AID 2283087). To be noted: primary human HUVEC with PBMC; actives raise or lower the signal. Summed up: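 Human HUVEC plus PBMC co-culture stimulated with superantigen; CD38 measured by ELISA 24 h after chemical dosing. Fluorescence read-out, bidirectional fit against DMSO; cytotoxicity tracked in parallel by SRB and Alamar Blue.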

Read-out in assay [15]: CD69, CD69 (gene 969)
The experiment in a line: BSK_SAg_CD69: BioMAP Diversity Plus: SAg Assay for CD69 Biomarker Activity (AID 2283089).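 As to AC50: cell surface CD69 protein quantified by ELISA with fluorescence detection.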 To be noted: primary human HUVEC with PBMC; actives raise or lower the signal. Put shortly: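 ELISA, fluorescence read-out: CD69 on human umbilical vein endothelial cell + PBMC co-culture, 24 h post-dosing. Gain or loss of signal fitted bidirectionally against DMSO baseline.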

Read-out in assay [16]: Monocyte Chemoattractant Protein-1 (MCP1), CCL2 (gene 6347)
Description: BSK_SAg_MCP1: BioMAP Diversity Plus: SAg Assay for Monocyte Chemoattractant Protein-1 (MCP1) Biomarker Activity (AID 2283090). To be noted: primary human HUVEC with PBMC; actives raise or lower the signal. Put shortly: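 MCP-1 levels in the endothelial–PBMC SAg co-culture were quantified by ELISA at 24 h post-dosing; both increases and decreases versus DMSO scored. Cytotoxicity monitored by SRB total protein in parallel cultures.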

Read-out in assay [17]: E-selectin (Homo sapiens) (UniProt P16581)
The experiment in a line: BSK_SAg_Eselectin: BioMAP Diversity Plus: SAg Assay for Eselectin Biomarker Activity (AID 2283091). To be noted: primary human HUVEC with PBMC; actives raise or lower the signal. Put shortly: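 E-selectin ELISA readout at 24 h post-dosing in human umbilical vein endothelial cell/PBMC co-culture; gain or loss of signal fitted relative to DMSO baseline.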

Read-out in assay [18]: urokinase plasminogen activator (uPA), PLAU (gene 5328)
Description: BSK_KF3CT_uPA: BioMAP Diversity Plus: KF3CT Assay for urokinase plasminogen activator (uPA) Biomarker Activity (AID 2283075). To be noted: primary human keratinocytes with fibroblasts; actives raise or lower the signal. Put shortly:
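Primary human keratinocyte/foreskin fibroblast co-culture exposed to chemical; uPA measured by ELISA at 24 h. Bidirectional fit versus DMSO, with parallel SRB total-protein staining for cytotoxicity.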

Read-out in assay [19]: Tumor necrosis factor (Homo sapiens) (UniProt P01375)
The experiment in a line: BSK_LPS_TNFa: BioMAP Diversity Plus: LPS Assay for Tumour Necrosis Factor alpha (TNFa) Biomarker Activity (AID 2283085). To be noted: primary human HUVEC with PBMC; actives raise or lower the signal. Put shortly: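 Human umbilical vein endothelial cells co-cultured with PBMC and stimulated with LPS. TNFa was measured by ELISA 24 h after chemical dosing, fitted bidirectionally relative to DMSO.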

Read-out in assay [20]: CD40, CD40 (gene 958)
The experiment in a line: BSK_SAg_CD40: BioMAP Diversity Plus: SAg Assay for CD40 Biomarker Activity (AID 2283088). To be noted: primary human HUVEC with PBMC; actives raise or lower the signal. Put shortly:
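HUVEC/PBMC co-culture, 24 h post-dose; CD40 by ELISA, fluorescence intensity; bidirectional fit vs DMSO negative control.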

The source made the active and inactive calls. The calls were made as follows: active = hit-call score of the fitted dose curve at least 0.9, where 1 is the maximum; inactive = score below 0.9.

E-selectin (Homo sapiens), sequence (P16581 whole entry, looked up): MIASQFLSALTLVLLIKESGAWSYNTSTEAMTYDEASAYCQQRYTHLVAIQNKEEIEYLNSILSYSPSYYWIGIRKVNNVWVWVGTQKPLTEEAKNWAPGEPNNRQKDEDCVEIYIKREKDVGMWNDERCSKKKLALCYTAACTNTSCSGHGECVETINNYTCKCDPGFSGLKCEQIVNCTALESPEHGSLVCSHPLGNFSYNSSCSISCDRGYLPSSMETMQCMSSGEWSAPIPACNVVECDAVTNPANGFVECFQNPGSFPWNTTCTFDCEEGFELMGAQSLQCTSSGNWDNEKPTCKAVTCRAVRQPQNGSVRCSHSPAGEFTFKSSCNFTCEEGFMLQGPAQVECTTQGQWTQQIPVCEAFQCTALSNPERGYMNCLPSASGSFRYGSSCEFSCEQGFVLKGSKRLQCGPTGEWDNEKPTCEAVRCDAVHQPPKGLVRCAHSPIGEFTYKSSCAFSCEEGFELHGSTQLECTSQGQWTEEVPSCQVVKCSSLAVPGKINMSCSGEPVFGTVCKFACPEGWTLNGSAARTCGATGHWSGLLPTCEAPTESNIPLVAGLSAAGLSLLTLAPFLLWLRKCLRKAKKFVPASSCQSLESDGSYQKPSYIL
Tumor necrosis factor (Homo sapiens), sequence (P01375 whole entry, looked up): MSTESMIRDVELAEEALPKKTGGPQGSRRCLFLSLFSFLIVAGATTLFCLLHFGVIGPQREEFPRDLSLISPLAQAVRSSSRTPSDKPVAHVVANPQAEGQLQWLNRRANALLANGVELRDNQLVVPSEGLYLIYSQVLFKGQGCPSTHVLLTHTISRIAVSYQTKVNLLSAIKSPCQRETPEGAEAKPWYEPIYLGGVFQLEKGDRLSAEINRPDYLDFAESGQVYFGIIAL

One may read the AC50 as the concentration at which the activity in the assay is half-maximal. Turning to `CCCCC(CC)CN1C(=O)C2C3C=CC(C3)C2C1=O` (centres undefined), the outcome in assay [1], in [2], in assay [3], in assay [5], in [6] and in assay [8] was inactive. For the same compound, the outcome in assay [9], in assay [10], in assay [12], in assay [16] and in [17] was inactive. The AC50 in assay [4] is 11.6 µM (active); in assay [7], 3.97 µM (active); in assay [11] it was 15.5 µM (active); in assay [13], 20 µM (active); in assay [14], 26.3 µM (active); in assay [15] it was 20 µM (active).

For `CCCCOC(=O)C(C)Oc1ccc(Oc2ccc(C(F)(F)F)cn2)cc1` (centres undefined), the result in [1], in assay [3], in assay [18], in assay [4], in assay [5] and in [6] was inactive. The result in assay [7], in [8], in assay [9], in assay [10], in assay [11] and in assay [12] was inactive. For the same compound, the outcome in assay [19], in [13], in assay [14], in assay [20], in [15] and in assay [16] was inactive. Also, the outcome in assay [17] was inactive.

Turning to `OB(O)O`, the result in assay [1], in assay [3], in assay [18], in assay [4], in [5] and in assay [6] was inactive. The outcome in assay [7], in assay [8], in assay [9], in assay [10], in assay [11] and in [12] was inactive. Besides, the result in assay [13], in assay [14], in assay [20], in assay [15], in [16] and in assay [17] was inactive.

Take `N[C@@H](Cc1cc(I)c(Oc2ccc(O)c(I)c2)c(I)c1)C(=O)O`: the result in assay [1], in [3], in [18], in assay [4], in assay [6] and in assay [7] was inactive. Besides, the result in [8], in assay [9], in assay [10], in assay [11], in [13] and in [14] was inactive. Besides, the result in assay [20], in [15], in assay [16] and in assay [17] was inactive. The figures for the AC50 in assay [5] and in [12] were 13.6 µM (active) and 3.17 µM (active), respectively.

Regarding `CCOC(=O)c1ccc(O)cc1`, the outcome in assay [1], in assay [3], in assay [18], in [4], in assay [5] and in [6] was inactive. The outcome in assay [7], in assay [8], in [9], in [10], in [11] and in assay [12] was inactive. Besides, the result in [13], in assay [14], in assay [20], in assay [15], in assay [16] and in assay [17] was inactive.

As to `S=C([S-])NCCNC(=S)[S-].[Mn+2]`, the result in assay [1], in assay [2], in assay [4], in assay [7], in assay [8] and in assay [9] was inactive. Besides, the result in assay [10], in assay [12], in [20] and in assay [15] was inactive. Moreover, the AC50 is 36.6 µM (active) in assay [3]; 7.58 µM (active) in assay [5]; 13.2 µM (active) in assay [11]; 14.7 µM (active) in assay [13]; 14.6 µM (active) in assay [14]; 30.3 µM (active) in assay [16].

Consider `CCOC(=O)COc1cc(-n2ncc(C(F)(F)F)c(C)c2=O)c(F)cc1Cl`, for which the result in assay [1], in assay [2], in [3], in assay [4], in assay [5] and in assay [7] was inactive. The outcome in [8], in [9], in assay [10], in assay [11], in [12] and in assay [19] was inactive. The result in assay [13], in assay [14], in assay [20], in assay [15], in assay [16] and in assay [17] was inactive.
